Screens as filed in PubChem.
Dicer inh – human Dicer pre-microRNA cleavage inhibition. Q9UPY3. cat-ELCCA pre-miR-21 Dicer processing, chemiluminescence; hits give high values. z-score at 25 µM. 47,000 tested, 6% active. AID 1347074; in the data active = z-score above about 3, passing the limit was not always enough;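 also: plate controls were vehicle for no effect and no enzyme for full effect; higher signal means more uncleaved substrate so more Dicer inhibition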
The depositor's hits bear a star; ! = a repeat was not active. This is one part of a sample in which hits are shown more often than they occur.

SMILES | Dicer inh
C/C(=N\Nc1nc(C(C)(C)C)cs1)c1cc2cc(Cl)ccc2o1 | -1.1
O=S(=O)(Oc1cccc2cccnc12)c1ccc(C(F)(F)F)cc1C(F)(F)F | -5.4
CN(Cc1ccccc1)C(=O)Nc1ccccc1 | 3.7*
COc1cc2ccccc2cc1C(=O)Nc1sc2c(c1C#N)CCC2 | 2.8
O=c1cc(Nc2ccc(OC(F)(F)F)cc2)c2ccccc2o1 | 3.2*
Cc1ccnc(NC(c2ccccc2C)c2ccc3cccnc3c2O)c1 (stereo unspecified) | 2.1
Sc1oc(-c2ccccc2)cc1C=Nc1ccccc1Cl | 1.5
Cc1cc(Oc2ccnc3cc(Cl)ccc23)ccc1Cl | 29*
FC(F)(F)c1cccc(Nc2cc(-c3ccccc3)nc3ncnn23)c1 | 0.54
COc1ccc(OCCn2c(C)nc3ccccc32)cc1 | 0.43
Cc1ccc(CN2CCN(C3CCCC(C)C3)CC2)cc1 (stereo unspecified) | 2.4
O=C1CC(c2ccccc2)CC(=O)N1Cc1csc2ccccc12 | 0.56
CCOC(=O)c1cnc(O/N=C(\N)c2ccc(C(F)(F)F)cc2)nc1C(F)(F)F | 0.82
Cc1ccc(S(=O)(=O)NN=C2CC3(C)CC(=NNS(=O)(=O)c4ccc(C)cc4)CC3(C)C2)cc1 (stereo unspecified) | -2.4
Cc1nn(-c2ccccc2)c2[nH]c(=O)c(C#N)c(-c3ccccc3)c12 | 1.8
O=C1c2cccc3cccc(c23)C(=O)N1c1ccccc1 | 0.9
CCn1cc(C(=O)N/N=C/c2ccc(Cl)cc2)c(=O)c2cc(C(F)(F)F)ccc21 | -0.93
COc1ccc(OC)c(Sc2ccc([N+](=O)[O-])cc2)c1 | 4.5*
CCCc1cnc(N2CCSCC2)nc1 | -1.6
N#C/C(=N\Nc1ccc(F)cc1)C(=O)NCC1CCCO1 (stereo unspecified) | 3.8*
C#CCN1C(=O)C(=O)c2cc(Br)ccc21 | 4.3*
Cc1cc(F)ccc1S(=O)(=O)Nc1ccc2oc(=O)sc2c1 | 7.8*
COc1ccc(C(=O)c2coc3ccc(O)cc23)cc1 | 5.4*
O=S(=O)(Nc1ccccc1N1CCOCC1)c1ccc2c(c1)OCC2 | 7.6
Oc1ccccc1CNc1nc2ccccc2n1CCN1CCOCC1 | 4.1*
SMILES | Dicer inh
Cc1ccc(C(=O)CC2(O)C(=O)N(Cc3ccc(Cl)cc3)c3ccccc32)cc1 (stereo unspecified) | 2.7
CCOC(=O)C1=C(C)NC2=C(C(=O)CC(C)(C)C2)C1c1ccc(F)cc1 (stereo unspecified) | 0.51
CCOC(=O)c1c(C)oc2c(Br)cc(NS(=O)(=O)c3ccc(Cl)c(C)c3)cc12 | 0.56
CC(C)(C)NC1CC(=O)N(c2ccccc2)C1=O (stereo unspecified) | -2.2
COc1ccc(-c2c(Br)sc(S(C)(=O)=O)c2C#N)cc1 | -1.2
CCOC(=O)c1cnn2c(C)cc(-c3ccc(F)cc3)nc12 | -0.57
CC1=C(C(=O)OC(C)C)C(c2cccc(F)c2)C2=C(CCCC2=O)N1 (stereo unspecified) | -0.53
COc1ccc(NC(=O)/C(C#N)=C/N(C)C)c(OC)c1 | -0.58
O=C1c2cccc3c(N4CCCC4)ccc(c23)C(=O)N1c1ccccc1 | 2
Cc1nnc(SCC(=O)Nc2nc(-c3ccc(Cl)cc3)ns2)s1 | -2.1
CC(C)OC(=O)C(C)Oc1ccc2c(=O)c(Oc3ccccc3Br)coc2c1 (stereo unspecified) | -0.2
CCOc1ccc2nc3c(nc2c1)-c1ccccc1C3=O | 0.92
COc1ccc(-c2n[nH]c(=S)n2-c2cccc(C(F)(F)F)c2)cc1 | -0.41
CCOC(=O)N1CCC(N/C=C(\C(C)=O)S(=O)(=O)c2ccc(Cl)cc2)CC1 | -1.9
COc1ccc(O)c(C2=NN3C(C2)c2cc(Cl)ccc2OC3c2ccncc2)c1 (stereo unspecified) | 2.8
CC(C)(C)c1ccc(NC(=O)NC2CCCc3ccccc32)cc1 (stereo unspecified) | 1.4
CCc1ccc(NS(C)(=O)=O)cc1 | 1.2
COC(=O)CSc1cc(C(F)(F)F)nc2cc(C(C)(C)C)nn12 | -3.1
CN(C)/C=N/N(C)c1ccc([N+](=O)[O-])cn1 | 0.93
Cc1ccc(C(=O)CC2(O)C(=O)N(Cc3ccccc3C)c3ccc(Cl)cc32)o1 (stereo unspecified) | 1.3
CC(NC(=O)c1nn2c(c1Cl)NC(c1ccccc1)CC2C(F)(F)F)c1ccccc1 (stereo unspecified) | -0.69
CC(C)(C)c1cc(C(=O)Oc2cncc(Cl)c2)cc(C(=O)Oc2cncc(Cl)c2)c1 | 36*
Cc1c(NC(=S)Nc2ccccc2Cl)c(=O)n(-c2ccccc2)n1C | -0.96
Cn1c(=O)c2[nH]c(-c3ccco3)nc2n(C)c1=O | 0.85
C=CCOc1ccc(C2C(C(=O)OC)=C(C)NC3=C2C(=O)c2ccccc23)cc1OCC (stereo unspecified) | -0.3
SMILES | Dicer inh
O=C(Cn1cc(C(=O)c2ccco2)c2ccccc21)NCCc1c[nH]c2ccccc12 | 4*
CCOC(=O)/C(C)=N/Nc1ccc(F)cc1 | 0.97
Cc1onc(-c2ccccc2)c1-c1nc(CSc2ccc(C(F)(F)F)cn2)no1 | -0.43
Cc1cc(NC(=O)CCCC(=O)O)no1 | 0.56
Cn1c(N)c(C#N)c2ccc([N+](=O)[O-])cc2c1=O | 0.06
c1ccc2[nH]c(C3CCCCC3)nc2c1 | -1.2
CCc1ccc(S(=O)(=O)N(C(=O)c2cccnc2)c2ccc3oc(=O)sc3c2)cc1 | 6.2*
O=C1c2cccc3cc([N+](=O)[O-])cc(c23)C(=O)N1Cc1ccncc1 | 3.5*
Cc1cccc(C2=C([N+](=O)[O-])Sc3ccccc3N2)c1 | 1.4
Cc1ccc(S(=O)(=O)N2CCCC3(CCCCC3)C2)cc1 | 0.92
O=C(CC1Sc2ccccc2NC1=O)Nc1ccc2c(c1)OCO2 (stereo unspecified) | 3.9*
O=C1CCC(=O)N1c1cccc(-c2nc3ccccc3c(=O)o2)c1 | -0.39
CC(C)Nc1ncnc2sc3c(c12)CCCC3 | -0.71
Cc1ccc2nc(Cc3nc4ccc(C)cc4[nH]3)[nH]c2c1 | -1.7
COC(=O)c1c(C)nc2n(CCN3CCCCC3)c3ccccc3n12 | 1.1
O=C(CC1(O)C(=O)Nc2ccccc21)CC1(O)C(=O)Nc2ccccc21 (stereo unspecified) | -0.07
Cc1cccc(C2N3CC4(C)CN2CC(C)(C3)C4=O)c1 (stereo unspecified) | -6.4
CC1CC(=O)N(c2ccc(F)cc2F)C(=O)C1 | 0.35
C=CCN1C(=O)C2(/C(=C(/O)c3ccc(C)c(F)c3)C(=O)C(=O)N2CC2CCCO2)c2ccccc21 (stereo unspecified) | -1.9
CCOC(=O)[C@H]1C(=O)C[C@@](C)(O)[C@@H](C(=O)OCC)[C@@H]1c1ccccc1 | 1.1
Brc1cccc(CSc2nc3ncccc3[nH]2)c1 | 1.2
CCOC(=O)c1c(-c2ccccc2)c2oc3ccc(Cl)cc3c2[nH]c1=O | 1.1
O=[N+]([O-])c1cccc2cn[nH]c12 | -0.78
S=C(NCc1cccnc1)c1ccccc1 | -0.17
COc1ccc(C2Oc3c(OC)cccc3C3CC(c4ccccc4O)=NN32)c(OC)c1 (stereo unspecified) | 3.7
SMILES | Dicer inh
Cc1c(Br)c(C(F)(F)F)nn1CC(=O)N1CCc2ccccc2C1 | -0.61
Cc1ccc2oc(=O)n(CCC#N)c2c1 | -0.44
CCOC(=O)N1CCN(CC(O)COCc2ccc3c(c2)OCO3)CC1 (stereo unspecified) | 3.2*
CSc1cc(-c2ccc(Cl)cc2)[nH]n1 | 0.25
COC(=O)c1ccncc1C(=O)Nc1ccc(C)cc1 | -0.74
COCCOc1nc2c(c(=O)n(C)c(=O)n2C)n1CCc1ccccc1 | 1.6
COc1ccc(C(=O)c2ccccc2)c(O)c1 | 1.1
O=C1CS(=O)(=O)N(Cc2c(F)cccc2Cl)c2ccccc21 | -0.02
CC(C)=NNC(=S)Nc1ccc(Cl)cc1 | 6*
